Experimental data: PubChem BioAssay (NCATS)
Inconclusive results are not listed. Calls of active or inactive are those of the source. Unless noted, calls follow the shape of the full dose curve.

What was measured:
[1] = target: Estrogen receptor (Homo sapiens) (UniProt P03372); assay: qHTS assay for small molecule agonists of estrogen receptor alpha signaling (AID 588514);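 also: 0% = vehicle only and 100% = reference agonist; nearly all actives have a fitted effect of over 70% in size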
Method in brief: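 EC50 and efficacy came from Hill fits of beta-lactamase reporter signal (CCF4 dye, 2 h at room temperature) scaled between DMSO and 20 nM 17-beta-estradiol. Agonist mode: HEK293 ER-alpha-UAS-bla cells in charcoal/dextran-stripped serum medium, 18 h compound exposure at 37 C.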

[2] = target: Glucocorticoid receptor (Homo sapiens) (UniProt P04150); assay: qHTS assay for small molecule agonists of glucocorticoid receptor signaling (AID 588532; active = well fitted curve in the direction sought with a large enough effect in the signal ratio, with a control signal flat; the % refers to the signal ratio;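 also: 100% = dexamethasone at 0.1 µM and 0% = DMSO only wells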); conditions: HeLa MMTV-bla, beta-lactamase ratio, agonist, 18 h; activation: stronger effect = higher value, percent of dexamethasone control, DMSO zero
Chain of Glucocorticoid receptor (Homo sapiens) (P04150 whole entry, looked up): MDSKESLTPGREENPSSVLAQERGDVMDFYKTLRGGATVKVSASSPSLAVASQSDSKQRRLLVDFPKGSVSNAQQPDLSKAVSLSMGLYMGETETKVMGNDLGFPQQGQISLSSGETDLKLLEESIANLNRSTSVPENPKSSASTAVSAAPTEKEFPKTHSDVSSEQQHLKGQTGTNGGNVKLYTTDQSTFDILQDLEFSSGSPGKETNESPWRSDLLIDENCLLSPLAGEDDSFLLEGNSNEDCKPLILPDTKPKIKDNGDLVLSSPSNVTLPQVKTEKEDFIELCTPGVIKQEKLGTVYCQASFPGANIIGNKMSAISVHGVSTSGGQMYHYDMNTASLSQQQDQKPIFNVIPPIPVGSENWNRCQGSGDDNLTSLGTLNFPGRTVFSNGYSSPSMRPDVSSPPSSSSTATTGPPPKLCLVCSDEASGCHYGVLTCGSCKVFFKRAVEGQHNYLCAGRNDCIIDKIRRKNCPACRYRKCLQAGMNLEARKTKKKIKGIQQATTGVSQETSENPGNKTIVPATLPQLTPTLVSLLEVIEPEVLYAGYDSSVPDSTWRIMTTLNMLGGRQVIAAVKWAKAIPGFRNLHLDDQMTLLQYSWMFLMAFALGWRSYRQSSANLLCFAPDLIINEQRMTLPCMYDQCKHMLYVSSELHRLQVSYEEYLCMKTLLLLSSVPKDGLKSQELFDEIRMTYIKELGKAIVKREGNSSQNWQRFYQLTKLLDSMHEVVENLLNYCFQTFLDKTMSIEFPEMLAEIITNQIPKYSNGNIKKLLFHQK
Method in brief: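 Quantitative HTS using CellSensor MMTV-bla HeLa cells in charcoal/dextran-treated serum; compounds tested up to 92 uM. After 18 h at 37 C, CCF4 dye reported reporter induction.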

[3] = target: Peroxisome proliferator-activated receptor delta (Homo sapiens) (UniProt Q03181); assay: qHTS assay for small molecule agonists of peroxisome proliferator-activated receptor delta signaling (AID 588534);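 also: 0% = DMSO basal wells and 100% = positive control agonist at 10 µM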
Chain of Peroxisome proliferator-activated receptor delta (Homo sapiens) (Q03181 whole entry, looked up): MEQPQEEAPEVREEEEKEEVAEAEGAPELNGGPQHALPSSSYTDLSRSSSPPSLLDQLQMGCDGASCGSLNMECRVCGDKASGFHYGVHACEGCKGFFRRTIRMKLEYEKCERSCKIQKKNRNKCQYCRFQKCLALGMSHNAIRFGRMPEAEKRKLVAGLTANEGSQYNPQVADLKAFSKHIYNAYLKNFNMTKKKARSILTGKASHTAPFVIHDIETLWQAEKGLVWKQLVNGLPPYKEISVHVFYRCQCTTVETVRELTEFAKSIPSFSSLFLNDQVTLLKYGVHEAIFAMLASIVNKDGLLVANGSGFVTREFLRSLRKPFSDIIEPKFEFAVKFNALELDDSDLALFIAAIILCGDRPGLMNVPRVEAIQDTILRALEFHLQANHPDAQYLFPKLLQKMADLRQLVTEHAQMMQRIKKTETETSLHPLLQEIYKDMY
Method in brief: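 Agonist-mode beta-lactamase reporter readout (CCF4 dye, 2 h at RT) after 18 h at 37 °C exposure to a titration; Hill-equation fitting gave EC50 and maximal response.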

[4] = target: Vitamin D3 receptor (Homo sapiens) (UniProt P11473); assay: qHTS assay for small molecule agonists of vitamin D receptor signaling (AID 588543);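 also: 0% = DMSO basal and 100% = reference agonist control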
Chain of Vitamin D3 receptor (Homo sapiens) (P11473 whole entry, looked up): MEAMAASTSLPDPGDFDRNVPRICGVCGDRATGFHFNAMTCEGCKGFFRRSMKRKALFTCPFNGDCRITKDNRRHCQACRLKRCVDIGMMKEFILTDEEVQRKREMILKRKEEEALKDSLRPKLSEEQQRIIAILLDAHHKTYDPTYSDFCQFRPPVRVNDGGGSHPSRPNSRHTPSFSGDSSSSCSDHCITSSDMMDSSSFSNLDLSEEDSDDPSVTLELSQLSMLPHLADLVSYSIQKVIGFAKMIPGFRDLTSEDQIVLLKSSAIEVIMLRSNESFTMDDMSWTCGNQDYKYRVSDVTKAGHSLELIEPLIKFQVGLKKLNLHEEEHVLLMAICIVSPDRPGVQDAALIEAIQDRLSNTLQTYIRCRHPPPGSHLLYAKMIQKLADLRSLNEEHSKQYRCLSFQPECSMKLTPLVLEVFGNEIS
Method in brief: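 Measured: β-lactamase reporter activity (CCF4, 405 nm excitation, 460/530 nm emission) in HEK293T VDR-UAS-bla cells after 16 h compound exposure at 37 °C. Normalization against 50 nM 1α,25-dihydroxyvitamin D3 and DMSO; Hill-fit EC50.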

[5] = target: Thyroid hormone receptor beta (Homo sapiens) (UniProt P10828); assay: qHTS assay for small molecule agonists of thyroid hormone receptor beta signaling (AID 588545)
Chain of Thyroid hormone receptor beta (Homo sapiens) (P10828 whole entry, looked up): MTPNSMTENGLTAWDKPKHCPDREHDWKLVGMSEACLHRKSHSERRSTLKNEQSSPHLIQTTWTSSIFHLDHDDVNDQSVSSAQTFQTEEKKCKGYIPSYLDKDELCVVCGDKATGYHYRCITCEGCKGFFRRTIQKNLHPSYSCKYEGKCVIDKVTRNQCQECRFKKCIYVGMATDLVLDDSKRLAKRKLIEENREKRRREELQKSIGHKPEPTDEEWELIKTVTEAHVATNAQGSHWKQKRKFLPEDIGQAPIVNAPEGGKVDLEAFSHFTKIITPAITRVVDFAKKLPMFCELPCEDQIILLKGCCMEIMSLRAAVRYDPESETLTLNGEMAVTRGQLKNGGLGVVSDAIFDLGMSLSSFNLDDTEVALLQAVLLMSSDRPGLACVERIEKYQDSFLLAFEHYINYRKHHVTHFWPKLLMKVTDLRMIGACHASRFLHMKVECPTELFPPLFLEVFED
Method in brief: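 In this cell-based screen, titrated compounds act on HEK 293 cells held in medium with 2% charcoal/dextran FBS, NEAA and pyruvate for 18 hrs at 37 C. Responses are expressed relative to T3 (10 nM) as 100% and basal DMSO as 0%.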

[6] = qHTS assay for small molecule antagonists of retinoid X receptor alpha signaling (AID 588546; active = well fitted inhibition curve with a large enough effect in the signal ratio, with a control signal flat, not every such curve was filed as active; the % refers to the signal ratio; also: potency is read from the fitted curve at half-maximal effect;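 as to max response: cells stimulated with 9-cis-retinoic acid as agonist; % is scaled to controls: 0 for no effect and ±100 for the full control effect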); conditions: HEK293T RXRa-UAS-bla, beta-lactamase ratio, antagonist mode; measured here: W530 green channel, cytotoxicity proxy
Method in brief: (§1)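 Beta-lactamase reporter inhibition, read as CCF4 fluorescence ratio (ex 405, em 460/530 nm) after 2 h at RT. HEK293T UAS-bla cells, 2500/well, were stimulated with 9-cis-RA at 500 or 100 nM final alongside test compound for 18 h at 37 C.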

[7] = target: Retinoic acid receptor RXR-alpha (Homo sapiens) (UniProt P19793); assay: as above; conditions: HEK293T RXRa-UAS-bla, beta-lactamase ratio, antagonist mode
Chain of Retinoic acid receptor RXR-alpha (Homo sapiens) (P19793 whole entry, looked up): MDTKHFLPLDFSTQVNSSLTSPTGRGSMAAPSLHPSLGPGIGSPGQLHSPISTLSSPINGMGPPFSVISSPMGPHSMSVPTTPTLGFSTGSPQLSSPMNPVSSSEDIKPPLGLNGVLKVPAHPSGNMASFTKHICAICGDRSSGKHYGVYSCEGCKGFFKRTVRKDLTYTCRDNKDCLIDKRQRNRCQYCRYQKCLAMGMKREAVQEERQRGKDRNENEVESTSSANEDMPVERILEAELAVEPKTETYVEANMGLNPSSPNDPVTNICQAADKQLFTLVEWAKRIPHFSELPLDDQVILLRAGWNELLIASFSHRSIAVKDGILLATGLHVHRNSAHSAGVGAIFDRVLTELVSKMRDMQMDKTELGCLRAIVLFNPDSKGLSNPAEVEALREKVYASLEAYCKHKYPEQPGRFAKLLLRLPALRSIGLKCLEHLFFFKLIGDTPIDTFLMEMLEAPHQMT
Method in brief: as §1

[8] = qHTS assay for small molecule activators of the p53 signaling pathway (AID 651743; active = well fitted activation curve with a large enough effect in the signal ratio, not every such curve was filed as active; the % refers to the signal ratio; also: series mostly up to about 92 µM; % of control where 0% means no effect); conditions: HCT-116 p53RE-bla, beta-lactamase FRET ratio, 16 h; activation: stronger effect = higher value
Method in brief: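 After 16 hours compound treatment at 37 C, HCT-116 cells stably expressing p53RE-driven beta-lactamase were loaded with LiveBLAzer B/G FRET substrate for 2 hours at room temperature. Fluorescence intensity served as the p53 activation read-out.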

[9] = qHTS assay for small molecule agonists of the antioxidant response element (ARE) signaling pathway measured by Nrf2-dependant transcriptional activity - cell viability counter screen (AID 720653; active = well fitted curve in the direction sought with a large enough effect in the repeat runs; an effect the other way counts as inactive or inconclusive; also: % is scaled to controls: 0 for no effect and ±100 for the full control effect); conditions: ARE-bla HepG2 viability, CellTiter-Glo ATP luminescence, 16 h; max response: stronger effect = lower value
Method in brief: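 Cytotoxicity counter screen: intracellular ATP quantified by CellTiter-Glo luminescence in the same ARE-bla HepG2 plates, after 16 h compound exposure and a 2 h beta-lactamase substrate step.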

[10] = qHTS assay for cell viability of the p53RE-bla HCT-116 cell line (AID 743292; active = well fitted curve in the direction sought with a large enough effect; an effect the other way counts as inactive or inconclusive; also: % is scaled to controls: 0 for no effect and ±100 for the full control effect; nearly all actives have a fitted effect of over 55% in size)
Method in brief: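 CellSensor p53RE-bla HCT-116 cells, 4,000/well, preincubated 5 h at 37 C, then exposed to compounds in DMSO for 16 h at 37 C. Viability read as CellTiter-Glo luminescence (intracellular ATP) after 30 min at room temperature.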

[11] = target: Peroxisome proliferator-activated receptor delta (Homo sapiens) (UniProt Q03181); assay: qHTS assay for small molecule antagonists of peroxisome proliferator-activated receptor delta signaling (AID 588535; active = well fitted inhibition curve with a large enough effect in the signal ratio, with a control signal flat, not every such curve was filed as active; the % refers to the signal ratio)
Method in brief: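 Titrations were run on PPAR-delta-UAS-bla HEK293T cells in charcoal/dextran-stripped serum, incubated 18 h at 37 C. CCF4 fluorescence (460/530 nm) after 2 h RT; Hill equation yields IC50 and maximal response.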

[12] = target: Vitamin D3 receptor (Homo sapiens) (UniProt P11473); assay: qHTS assay for small molecule antagonists of vitamin D receptor signaling (AID 588541);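 also: receptor activated by calcitriol during compound treatment; series mostly up to about 77 µM; % is scaled to controls: 0 for no effect and ±100 for the full control effect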
Method in brief: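 Antagonist-mode beta-lactamase reporter assay: HEK293T VDR-UAS-bla cells were exposed to titrated compound alongside 1-alpha,25-dihydroxyvitamin D3 at 3 nM final for 16 h. Values were normalized to the 50 nM agonist control and DMSO basal, with IC50 and efficacy from Hill equation fits.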

[13] = target: Retinoic acid receptor RXR-alpha (Homo sapiens) (UniProt P19793); assay: qHTS assay for small molecule agonists of retinoid X receptor alpha signaling (AID 588544);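 also: 0% = DMSO basal wells and 100% = reference agonist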
[14] = qHTS assay for environmental chemicals that activate the Aryl hydrocarbon Receptor (AhR) signaling pathway (AID 651777; active = well fitted curve in the direction sought with a large enough effect; an effect the other way counts as inactive or inconclusive; also: % of control where 0% means no effect; nearly all actives have a fitted effect of over 15% in size); conditions: 1A2-DRE human hepatoma cells, luciferase, 24 h; activation: stronger effect = higher value
Method in brief: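 Human hepatoma 1A2-DRE cells, stably carrying a dioxin response element and CYP1A2 promoter driving luciferase, were exposed to compounds for 24 hr at 37 C and 5% CO2. Luciferase signal was then read after 30 min One-Glo at room temperature.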

[15] = target: Peroxisome proliferator-activated receptor alpha (Homo sapiens) (UniProt Q07869); assay: qHTS assay for small molecule agonists of the peroxisome proliferator-activated receptor alpha (PPARalpha) signaling pathway (AID 651778; active = well fitted curve in the direction sought with a large enough effect; an effect the other way counts as inactive or inconclusive; also: % of control where 0% means no effect); conditions: PathHunter PPARalpha complementation, chemiluminescence, 6 h; max response: stronger effect = higher value
Chain of Peroxisome proliferator-activated receptor alpha (Homo sapiens) (Q07869 whole entry, looked up): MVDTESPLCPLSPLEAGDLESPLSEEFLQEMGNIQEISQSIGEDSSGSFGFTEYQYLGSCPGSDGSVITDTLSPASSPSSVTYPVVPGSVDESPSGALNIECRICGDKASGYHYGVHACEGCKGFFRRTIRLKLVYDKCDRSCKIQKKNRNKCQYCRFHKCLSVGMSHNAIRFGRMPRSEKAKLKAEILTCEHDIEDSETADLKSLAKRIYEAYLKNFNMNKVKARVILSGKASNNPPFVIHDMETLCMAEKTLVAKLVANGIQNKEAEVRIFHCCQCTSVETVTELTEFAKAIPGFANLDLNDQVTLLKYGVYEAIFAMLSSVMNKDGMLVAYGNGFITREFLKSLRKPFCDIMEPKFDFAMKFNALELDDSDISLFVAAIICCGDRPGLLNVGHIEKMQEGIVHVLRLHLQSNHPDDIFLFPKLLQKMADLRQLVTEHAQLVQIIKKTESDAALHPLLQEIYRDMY
Method in brief: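 Chemiluminescence from complemented enzyme reported PPARalpha activation in cells after 6 hr of compound treatment at 37 C. The detection reagent was incubated for 60 min at room temperature, and compounds were scored as agonists.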

[16] = qHTS assay for small molecule agonists of the antioxidant response element (ARE) signaling pathway measured by Nrf2-dependant transcriptional activity (AID 720636; active = well fitted curve in the direction sought with a large enough effect in the repeat runs; an effect the other way counts as inactive or inconclusive; also: % of control where 0% means no effect)
Method in brief: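 ARE-luc HepG2 cells carrying an Nrf2-responsive luciferase reporter were plated in medium with 1% dialyzed FBS, left 6 hr at 37 C to attach, then exposed to compound for 16 hr. Luciferase luminescence was read after ONE-Glo addition.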

[17] = qHTS assay for cell viability of HEK293 cells (AID 743288; active = well fitted curve in the direction sought with a large enough effect; an effect the other way counts as inactive or inconclusive; also: % is scaled to controls: 0 for no effect and ±100 for the full control effect; nearly all actives have a fitted effect of over 50% in size); conditions: ATP luminescence (CellTiter-Glo), 18 h; max response: stronger effect = lower value
Method in brief: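 HEK293, 18 h, 37 C, ATP luminescence. Cells at 2,000/well were allowed at least 5 h to settle before dosing; CellTiter-Glo developed 30 min at RT.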

[18] = target: Nuclear receptor subfamily 1 group I member 2 (Rattus norvegicus) (UniProt Q9R1A7); assay: qHTS assay for small molecule activators of the rat pregnane X receptor (rPXR) signaling pathway (AID 651751; call rule not given here; also: 0% is about no effect); conditions: rPXR reporter cells, luciferase (One-Glo), 24 h
Chain of Nuclear receptor subfamily 1 group I member 2 (Rattus norvegicus) (Q9R1A7 whole entry, looked up): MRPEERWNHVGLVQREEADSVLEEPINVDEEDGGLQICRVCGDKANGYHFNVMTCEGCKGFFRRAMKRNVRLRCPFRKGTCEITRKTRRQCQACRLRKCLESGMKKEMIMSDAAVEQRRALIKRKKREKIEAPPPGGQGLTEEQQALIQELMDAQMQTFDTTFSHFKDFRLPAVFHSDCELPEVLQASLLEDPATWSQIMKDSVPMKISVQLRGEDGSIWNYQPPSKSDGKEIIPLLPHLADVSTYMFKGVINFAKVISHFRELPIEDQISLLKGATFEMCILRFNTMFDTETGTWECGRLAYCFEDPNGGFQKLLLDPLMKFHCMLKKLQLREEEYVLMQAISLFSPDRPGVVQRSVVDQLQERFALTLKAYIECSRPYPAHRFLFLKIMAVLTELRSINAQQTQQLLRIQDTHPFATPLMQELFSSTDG

[19] = qHTS assay for small molecule activators of the nuclear factor-kappa B (NF-kB) signaling pathway (AID 651749; active = well fitted activation curve with a large enough effect in the signal ratio; the % refers to the signal ratio; also: series mostly up to about 77 µM; % of control where 0% means no effect); conditions: NF-kB-bla ME-180 cells, beta-lactamase FRET ratio, 16 h; activation: stronger effect = higher value
Method in brief: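 Activation measured after 16 hr compound treatment at 37C, 5% CO2, of 2,000 ME-180 cells/well stably expressing an NF-kB response element–driven beta-lactamase reporter, via FRET-disruption fluorescence.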

[20] = target: Peroxisome proliferator-activated receptor gamma (Homo sapiens) (UniProt P37231); assay: qHTS assay for small molecule agonists of peroxisome proliferator-activated receptor gamma signaling (AID 588536; active = well fitted curve in the direction sought with a large enough effect in the signal ratio, with a control signal flat, not every such curve was filed as active; the % refers to the signal ratio;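 also: 0% = DMSO basal wells and 100% = rosiglitazone at 2 µM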)
Chain of Peroxisome proliferator-activated receptor gamma (Homo sapiens) (P37231 whole entry, looked up): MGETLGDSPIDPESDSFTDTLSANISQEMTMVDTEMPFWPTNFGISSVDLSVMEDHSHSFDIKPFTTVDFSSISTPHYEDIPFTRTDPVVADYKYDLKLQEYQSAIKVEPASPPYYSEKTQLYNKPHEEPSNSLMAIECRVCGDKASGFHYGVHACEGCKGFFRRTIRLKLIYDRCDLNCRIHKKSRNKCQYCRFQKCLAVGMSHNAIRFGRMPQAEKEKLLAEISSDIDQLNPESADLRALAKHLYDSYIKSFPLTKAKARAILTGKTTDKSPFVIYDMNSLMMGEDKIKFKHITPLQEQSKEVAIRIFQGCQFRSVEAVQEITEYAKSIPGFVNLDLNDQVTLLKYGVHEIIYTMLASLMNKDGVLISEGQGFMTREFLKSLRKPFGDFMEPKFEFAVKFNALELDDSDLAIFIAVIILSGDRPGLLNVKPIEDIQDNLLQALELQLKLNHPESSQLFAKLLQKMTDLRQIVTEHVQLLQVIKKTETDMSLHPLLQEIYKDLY
Method in brief: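 Using GeneBLAzer HEK293 cells, response was quantified by CCF4 fluorescence and normalized between basal DMSO (0%) and rosiglitazone 2 uM (100%); curves yielded half-maximal stimulation concentration and efficacy.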

Chain of Estrogen receptor (Homo sapiens) (P03372 whole entry, looked up): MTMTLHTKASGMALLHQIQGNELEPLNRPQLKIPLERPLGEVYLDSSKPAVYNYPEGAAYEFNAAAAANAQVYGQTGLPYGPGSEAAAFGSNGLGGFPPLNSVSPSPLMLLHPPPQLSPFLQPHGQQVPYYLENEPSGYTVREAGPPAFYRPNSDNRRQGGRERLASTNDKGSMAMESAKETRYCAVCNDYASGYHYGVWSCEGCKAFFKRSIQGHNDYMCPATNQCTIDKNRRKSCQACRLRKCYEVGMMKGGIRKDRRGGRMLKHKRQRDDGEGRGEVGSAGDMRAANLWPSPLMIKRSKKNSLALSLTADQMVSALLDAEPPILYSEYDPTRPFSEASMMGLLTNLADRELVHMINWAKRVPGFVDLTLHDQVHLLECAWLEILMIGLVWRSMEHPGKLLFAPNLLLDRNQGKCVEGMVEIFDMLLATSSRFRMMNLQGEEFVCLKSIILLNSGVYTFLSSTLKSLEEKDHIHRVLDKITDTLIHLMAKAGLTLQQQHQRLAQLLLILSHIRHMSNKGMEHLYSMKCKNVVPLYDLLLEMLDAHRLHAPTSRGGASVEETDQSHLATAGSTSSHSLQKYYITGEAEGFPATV

CC(C)(C)[C@@H](O)/C(=C\c1ccc(Cl)cc1Cl)n1cncn1
active: Potency [7] 44.7 µM
inactive: Potency [1] | activation [2] -11.9% | outcome [3] | outcome [4] | Potency [5] | activation [8] -3.2% | max response [9] 6.93% | Potency [10]
18.6%: max response [6]

COC(=O)/C=C(\C)OP(=O)(OC)OC
inactive: Potency [1] | activation [2] -1.06% | outcome [3] | Potency [11] | Potency [12] | Potency [13] | max response [7] -10.3% | activation [8] -3.2% | activation [14] 0.265% | max response [15] -1.45% | Potency [16] | max response [9] 12.7% | max response [17] -3.83% | Potency [10] | max response [18] -0.069%
-19.7%: max response [6]

O=C(O)C1(O)c2ccccc2-c2ccc(Cl)cc21 (configuration not stated)
inactive: Potency [1] | activation [2] -12.8% | Potency [12] | outcome [4] | activation [8] 13.8% | activation [19] 3.02% | activation [14] 9.46% | max response [15] 13.5% | max response [9] -16.8% | max response [17] -18.3% | Potency [10]

CC(C)C1(C)N=C(c2nc3ccccc3cc2C(=O)O)NC1=O (configuration not stated)
inactive: Potency [1] | activation [2] 2.3% | outcome [3] | Potency [12] | outcome [4] | Potency [13] | Potency [5] | max response [7] 4.25% | activation [8] 1.69% | activation [19] -0.622% | activation [14] -0.47% | max response [15] 0.197% | Potency [16] | max response [9] -2.59% | max response [17] -6.66% | Potency [10] | max response [18] -1.98%
6.33%: max response [6]

CCSC(=O)N(CC)C1CCCCC1
12.6%: max response [6]
inactive: Potency [1] | activation [2] -1.4% | outcome [3] | Potency [20] | outcome [4] | Potency [13] | max response [7] 16.6% | activation [19] 1.91% | max response [15] -3.86% | Potency [16] | max response [9] 13.6% | max response [17] 10.3% | max response [18] -10.9%

CCOP(=O)(OCC)SCS(=O)(=O)C(C)(C)C
-4.31%: max response [6]
inactive: Potency [1] | activation [2] -1.34% | outcome [3] | Potency [11] | Potency [20] | Potency [12] | outcome [4] | Potency [13] | Potency [5] | max response [7] 2.18% | activation [8] 2.21% | activation [19] -0.0868% | activation [14] 2.25% | max response [15] -3.37% | Potency [16] | max response [9] 1.67% | max response [17] -4.67% | Potency [10] | max response [18] 5.96%

Nc1cccc(Cl)c1Cl
inactive: Potency [1] | activation [2] 0.21% | outcome [3] | Potency [11] | Potency [20] | outcome [4] | Potency [13] | Potency [5] | max response [7] -4.45% | activation [8] -4.27% | activation [19] -2.53% | activation [14] -0.499% | Potency [16] | max response [9] -14.4% | max response [17] -1.9% | Potency [10] | max response [18] 0.634%
-14.5%: max response [6]

CC(C)N(C(=O)COc1nnc(C(F)(F)F)s1)c1ccc(F)cc1
inactive: Potency [1] | activation [2] 1.07% | outcome [3] | Potency [11] | Potency [20] | Potency [5] | activation [8] 0.0644% | activation [19] -1.4% | activation [14] -0.614% | max response [15] -0.147% | max response [9] -9% | max response [17] -8% | Potency [10] | max response [18] -3.84%

CCOC(=O)C(Cl)Cc1cc(-n2nc(C)n(C(F)F)c2=O)c(F)cc1Cl (configuration not stated)
inactive: Potency [1] | activation [2] -0.667% | Potency [11] | Potency [20] | Potency [12] | Potency [13] | max response [7] -48.3% | activation [8] 1.44% | activation [19] -0.796% | activation [14] 1.53% | max response [15] 11% | Potency [16] | max response [9] -4.81% | max response [17] -19.9% | Potency [10] | max response [18] -2.22%
13.3%: max response [6]

CC(C)Oc1cc(-n2nc(C(C)(C)C)oc2=O)c(Cl)cc1Cl
inactive: Potency [1] | activation [2] 12% | outcome [3] | Potency [11] | Potency [12] | outcome [4] | Potency [5] | activation [8] 0.204% | activation [19] 1.16% | activation [14] 0.842% | max response [9] -16% | max response [17] -26.7% | Potency [10]

CNC(=O)Oc1cccc(N=CN(C)C)c1
inactive: Potency [1] | outcome [3] | Potency [11] | Potency [20] | Potency [12] | outcome [4] | Potency [13] | Potency [5] | max response [7] 10.6% | activation [8] -4.39% | activation [14] 0.739% | max response [15] 2.04% | Potency [16] | max response [9] -21.4% | max response [17] -9.91% | max response [18] -4.82%
-11.7%: max response [6]

O=C(Nc1ccccc1)Nc1cnns1
inactive: Potency [1] | outcome [3] | Potency [11] | Potency [12] | outcome [4] | Potency [5] | max response [7] -46.6% | activation [8] 2.3% | activation [19] 0.693% | max response [15] 0.0118% | max response [9] -2.01% | max response [17] -16.6% | Potency [10]
1.32%: max response [6]
